Source: PubChem BioAssay (EPA / NIEHS)
The source made the active and inactive calls. The calls were made as follows: active = hit-call score of the fitted dose curve at least 0.9, where 1 is the maximum; inactive = score below 0.9.

Columns and labels:
[1] = APR_HepG2_CellCycleArrest_24hr: Apredica 24-hour HepG2 Assay for Cell Cycle Arrest (AID 2282905); settings: imaging, actives raise or lower the signal;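 also: cell cycle arrest scored as ratio of 2N to 4N nuclear DNA content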
In short: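 After 24 h exposure at 0.39–200 uM in 0.5% DMSO, fixed cells received Hoechst 33342 staining. Imaging quantified per-nucleus DNA content; gain or loss fitted against DMSO controls.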

[2] = APR_HepG2_NuclearSize_24hr: Apredica 24-hour HepG2 Assay for Nuclear Size (AID 2282907); settings: high-content imaging, actives raise or lower the signal
In short: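 Nuclear size from Hoechst 33342-stained, formaldehyde-fixed HepG2 nuclei imaged by high-content microscopy, after 24 h dosing at ten concentrations from 0.39 to 200 uM in 0.5% DMSO; gain or loss relative to DMSO baseline.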

[3] = APR_HepG2_CellLoss_24hr: Apredica 24-hour HepG2 Assay for Cell Loss (AID 2282908); settings: high-content imaging;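 as to AC50: fit in both directions so a hit may be cell loss or gain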
In short: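 Nuclei stained with Hoechst 33342 after formaldehyde fixation (3.7%) were imaged at 20x to count cells. Exposure lasted 24 hr, at ten concentrations from 0.39 to 200 uM in duplicate, with 0.5% v/v DMSO. Fit bidirectional, relative to DMSO.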

[4] = APR_HepG2_MicrotubuleCSK_24hr: Apredica 24-hour HepG2 Assay for Microtubule CSK Stabilty (AID 2282909); settings: HepG2 microtubule cytoskeleton imaging, actives raise or lower the signal
In short: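 Fixed HepG2 cells were stained for alpha-tubulin and imaged after 24 hr exposure to ten concentrations spanning 0.39–200 uM in 0.5% DMSO. Signal change was fitted in both directions relative to DMSO; taxol was the positive control.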

[5] = APR_HepG2_MitoticArrest_24hr: Apredica 24-hour HepG2 Assay for Mitotic Arrest (AID 2282910); settings: high-content imaging, actives raise or lower the signal
In short: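 Treatment lasted 24 hr in the human HepG2 line at 0.39–200 uM, solvent held at 0.5% DMSO. Fixed cells were stained with Hoechst 33342 and anti-phospho-histone H3, imaged at 20x, and analysed by gain- or loss-of-signal fitting against DMSO.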

[6] = APR_HepG2_MitoMembPot_24hr: Apredica 24-hour HepG2 Assay for Mitochondrial Membrane Potential (AID 2282911); settings: imaging, actives raise or lower the signal
In short: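 Human hepatoma HepG2 cultures received ten compound concentrations up to 200 uM for 24 hr. Membrane-potential dye signal, captured by automated fluorescence microscopy, was scored for gain or loss against DMSO controls.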

[7] = APR_HepG2_MitoMass_24hr: Apredica 24-hour HepG2 Assay for Mitochondrial Mass (AID 2282912); settings: high-content imaging, actives raise or lower the signal
In short: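 Endpoint is MitoTracker Red CMXRos (250 nM, 30 min, pre-fixation) intensity from 20x high-content imaging, nuclei located by Hoechst. Human HepG2 cells received ten concentrations from 0.39 to 200 uM in 0.5% DMSO for 24 hr, duplicate wells. Bidirectional fit relative to DMSO.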

[8] = APR_HepG2_p53Act_24hr: Apredica 24-hour HepG2 Assay for p53 Activation (AID 2282913); settings: high-content imaging, actives raise or lower the signal;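 also: p53 protein immunofluorescence averaged per cell in HepG2 with Hoechst nuclei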
In short: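 Automated fluorescence imaging quantifies p53 immunostaining in HepG2 cells after a 24 hr exposure (0.39–200 uM, duplicate, 0.5% DMSO). Nuclei are located by Hoechst 33342 staining.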

[9] = APR_HepG2_CellCycleArrest_72hr: Apredica 72-hour HepG2 Assay for Cell Cycle Arrest (AID 2282914); settings: high-content imaging, actives raise or lower the signal
In short: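 Cell cycle arrest in HepG2 was scored from nuclear DNA content after 72 hr compound treatment (0.39–200 uM). Activity, either gain or loss, was fitted against the DMSO baseline.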

[10] = APR_HepG2_CellLoss_72hr: Apredica 72-hour HepG2 Assay for Cell Loss (AID 2282915); settings: high-content imaging
In short: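 HepG2 cells were exposed for 72 hr to compounds at 0.39–200 uM (ten concentrations, duplicate) in 0.5% v/v final DMSO. Nuclei were stained with Hoechst 33342 after 3.7% formaldehyde fixation, imaged at 20x, and counted; fits bidirectional versus DMSO.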

[11] = APR_HepG2_P-H2AX_72hr: Apredica 72-hour HepG2 Assay for H2AX Phosphorylation (AID 2282916); settings: imaging, actives raise or lower the signal;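 also: phospho-histone H2A.x immunostain intensity per cell marking DNA damage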
In short: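 Phospho-histone H2A.x immunofluorescence, multiplexed with Hoechst and c-Jun, quantified by high-content imaging. Compounds applied to HepG2 for 72 h across ten concentrations (0.39–200 uM, 0.5% DMSO), in duplicate; DMSO baseline.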

[12] = APR_HepG2_MitoMembPot_72hr: Apredica 72-hour HepG2 Assay for Mitochondrial Membrane Potential (AID 2282917); settings: imaging, actives raise or lower the signal
In short: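 HepG2 cells exposed 72 h to compounds at 0.39–200 uM (0.5% v/v DMSO, duplicates); MitoTracker Red CMXRos 250 nM loaded 30 min before 3.7% formaldehyde fixation, imaged by HCS fluorescence. Bidirectional fit versus DMSO.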

[13] = APR_HepG2_MitoticArrest_72hr: Apredica 72-hour HepG2 Assay for Mitotic Arrest (AID 2282918); settings: high-content imaging, actives raise or lower the signal
In short: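 Mitotic arrest in HepG2 is scored from phospho-histone H3 staining after 72 hr dosing across 0.39–200 uM, with DMSO at 0.5% v/v. Nuclei are identified by Hoechst 33342 and fluorescence intensity is quantified per cell.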

[14] = APR_HepG2_MicrotubuleCSK_72hr: Apredica 72-hour HepG2 Assay for Microtubule CSK Stabilty (AID 2282919); settings: HepG2 microtubule cytoskeleton, high-content imaging, actives raise or lower the signal
In short: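 Ten-point dosing (0.39–200 uM, 0.5% DMSO) of HepG2 for 72 hr, with taxol as the cytoskeletal positive control. The cells were formaldehyde-fixed and then stained with alpha-tubulin/Cy5 and Hoechst. Imaging at 20x used a −2 um Z offset for tubulin.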

[15] = APR_HepG2_StressKinase_72hr: Apredica 72-hour HepG2 Assay for Stress Kinase (AID 2282921); settings: HepG2 stress kinase (phospho-c-Jun) imaging, actives raise or lower the signal
In short: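 Stress kinase signal is phospho-c-Jun immunofluorescence (1:500 primary, Cy3 secondary) in fixed, permeabilized human HepG2 cells imaged at 20x. Exposure lasted 72 hr over ten concentrations from 0.39 to 200 uM, 0.5% DMSO, in duplicate. Bidirectional fit versus DMSO.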

[16] = APR_HepG2_StressKinase_24hr: Apredica 24-hour HepG2 Assay for Stress Kinase (AID 2282922); settings: HepG2 stress kinase (phospho-c-Jun) imaging, actives raise or lower the signal
In short: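 After 24 hr compound treatment (up to 200 uM, final DMSO 0.5% v/v), HepG2 cells are fixed and multiplex-labeled; phospho-c-Jun intensity is captured by high-content fluorescence imaging and analyzed relative to DMSO.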

[17] = APR_HepG2_p53Act_72hr: Apredica 72-hour HepG2 Assay for p53 Activation (AID 2282923); settings: high-content imaging, actives raise or lower the signal;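 also: average cellular p53 protein immunofluorescence intensity in HepG2 cells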
In short: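 After 72 h with compound (ten points, 0.39 to 200 uM, final DMSO 0.5% v/v), fixed HepG2 cells were labelled with sheep anti-p53 and Hoechst 33342 and imaged; gain or loss versus DMSO scored.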

[18] = APR_HepG2_MitoMass_72hr: Apredica 72-hour HepG2 Assay for Mitochondrial Mass (AID 2282924); settings: high-content imaging, actives raise or lower the signal;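 also: MitoTracker Red CMXRos stain intensity per cell imaged as mitochondrial mass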
In short: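 Steps: treat HepG2 72 hr (0.39–200 uM, duplicate wells); load MitoTracker Red CMXRos, 250 nM, 30 min; fix with 3.7% formaldehyde, permeabilise with 0.5% Triton X-100; capture images, nuclei via Hoechst 33342; fit bidirectionally against DMSO.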

[19] = APR_HepG2_NuclearSize_72hr: Apredica 72-hour HepG2 Assay for Nuclear Size (AID 2282925); settings: high-content imaging, actives raise or lower the signal
In short: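 Compounds (0.39–200 uM, final DMSO 0.5%) were applied to HepG2 for 72 hr. Cells were then formaldehyde-fixed, permeabilized and labelled with Hoechst 33342. Nuclear diameter was quantified from six images per well.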

[20] = APR_HepG2_P-H2AX_24hr: Apredica 24-hour HepG2 Assay for H2AX Phosphorylation (AID 2282920); settings: high-content imaging, actives raise or lower the signal
In short: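 Signal comes from a FITC-labeled secondary detecting phospho-histone H2A.x in fixed HepG2 cells, quantified by automated imaging at 20x. Dosing ran 24 hr across 0.39–200 uM with 0.5% v/v DMSO.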

Measured: AC50

Cc1cc(SC2=C(O)C[C@@](CCc3ccc(N)cc3)(C(C)C)OC2=O)c(C(C)(C)C)cc1CO
active: [6] 0.0797 µM
not listed: [20]
inactive: all other assays above

Cc1cn([C@H]2C=C[C@@H](CO)O2)c(=O)[nH]c1=O
not listed: [8] | [17]
inactive: all other assays above

CCOCCOCCO
not listed: [16] | [19] | [20]
inactive: all other assays above

CCCCC(CC)CO (centres undefined)
not listed: [19] | [20]
inactive: all other assays above

CC1(C)C(=O)NC(=O)N1CO
active: [3] 108 µM | [10] 120 µM | [18] 100 µM
not listed: [19] | [20]
inactive: all other assays above

CCN(CC)CCOc1ccc(C(=C(Cl)c2ccccc2)c2ccccc2)cc1
active: [2] 15.7 µM | [3] 48 µM | [4] 81.2 µM | [5] 10.8 µM | [6] 0.0258 µM | [7] 155 µM | [9] 26.5 µM | [10] 13.7 µM | [11] 5.35 µM | [13] 11.4 µM | [14] 61.2 µM | [20] 10.5 µM | [18] 77.9 µM
inactive: [1] | [12] | [15] | [16]

CCCCCCCCCC[N+](C)(C)[O-]
active: [3] 109 µM | [10] 140 µM | [12] 169 µM | [13] 75 µM
not listed: [16] | [19] | [20]
inactive: all other assays above

CC1=C(C)S(=O)(=O)CCS1(=O)=O
active: [9] 42.8 µM | [10] 37.4 µM | [11] 82.3 µM | [13] 33.1 µM | [17] 73.8 µM | [18] 35.9 µM
not listed: [19] | [20]
inactive: all other assays above

CCCC[C@H]1CN(CC2CCOCC2)C(=O)OC12CCN(C1(C)CCN(C(=O)c3c(C)ncnc3C)CC1)CC2
not listed: [16]
inactive: all other assays above

Oc1ccccc1O
active: [9] 36.4 µM | [10] 36.8 µM | [11] 53.2 µM
not listed: [12] | [13] | [14] | [18] | [20]
inactive: all other assays above

NC(=Nc1ccccc1)Nc1ccccc1
active: [1] 8.86 µM | [5] 21.7 µM | [10] 18.1 µM | [11] 22.4 µM | [13] 22.8 µM | [14] 34 µM | [15] 10.3 µM | [17] 23.4 µM
not listed: [16] | [20]
inactive: all other assays above

CC(=O)OC1CC(C)OC(C)O1 (centres undefined)
not listed: [8] | [17]
inactive: all other assays above

O=C(O)CN(CC(=O)O)CC(=O)O
not listed: [16] | [19] | [20]
inactive: all other assays above
